Results taken from PubChem BioAssay AID1851 (National Center for Advancing Translational Sciences (NCATS), 2009).
About 5,800 (36%) of roughly 16,000 compounds were called active. Roughly 23% stayed inconclusive and do not appear here. The list shows a part of the results. Values without a mark were called inactive. Calls follow the shape of the dose curve; as a rule, active = well fitted curve in the direction sought with a large enough effect; inconclusive = small, poorly fitted or top-dose-only effect, or effect the other way; inactive = no such curve, though single readings can be large or run the other way.

Molecular target: Cytochrome P450 2C19 (Homo sapiens) (UniProt P33261)
Sequence (P33261 whole entry, looked up): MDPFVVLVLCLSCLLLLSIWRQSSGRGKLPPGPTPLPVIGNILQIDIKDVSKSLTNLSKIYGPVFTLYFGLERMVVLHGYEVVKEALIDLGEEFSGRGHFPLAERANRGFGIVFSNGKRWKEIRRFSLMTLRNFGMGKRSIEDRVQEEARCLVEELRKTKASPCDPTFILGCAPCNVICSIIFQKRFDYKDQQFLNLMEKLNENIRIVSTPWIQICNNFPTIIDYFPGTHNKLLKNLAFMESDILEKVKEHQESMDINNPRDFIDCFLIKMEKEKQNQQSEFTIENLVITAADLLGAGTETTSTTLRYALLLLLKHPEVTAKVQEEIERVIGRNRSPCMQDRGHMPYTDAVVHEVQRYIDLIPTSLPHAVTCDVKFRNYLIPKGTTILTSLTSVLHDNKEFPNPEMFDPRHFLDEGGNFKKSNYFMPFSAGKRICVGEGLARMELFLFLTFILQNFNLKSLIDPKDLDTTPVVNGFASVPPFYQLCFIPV
Assay: Cytochrome panel assay with activity outcomes
Conditions: recombinant CYP, pro-luciferin dealkylation, luminescence, p450-cyp2c19; series mostly up to 57.1 µM; activity, negative = inhibition: at the top concentration
% is scaled to controls: 0 for no effect and ±100 for the full control effect.

| SMILES | activity, negative = inhibition | AC50 |
| --- | --- | --- |
| CCOC(=O)Nc1ccc2c(c1)N(C(=O)CCN1CCOCC1)c1ccccc1S2 | -79.9% [at 25.6 µM] |  |
| O=C1c2ccccc2CCC12N=NCC2c1ccc(Cl)cc1 (stereo not drawn) |  | 0.562 µM (active) |
| C/C(CCN1CCCCc2nc(C)c(C)cc21)=N\O[C@@H](C)CN1CCCCc2nc(C)c(C)cc21 | 42.7% [at 11.4 µM] |  |
| CCOC(=O)N/N=C1/C[C@@H](O)[C@@H](O)[C@@H]2[C@@H]3C(=O)N([C@@H](C)c4ccccc4)C(=O)[C@H]3CC[C@@H]12 | -0.98% [at 11.4 µM] |  |
| Cc1ccc(S(=O)(=O)O[C@@H]2[C@H]([C@@H]3COC(C)(C)O3)O[C@H]3OC(C)(C)O[C@@H]32)cc1 | 45.2% [at 11.4 µM] |  |
| Cc1nc2cccc([N+](=O)[O-])c2n1CCCN(C)C | 37.8% [at 11.4 µM] |  |
| CC1=C(C(N)=O)C(c2ccccn2)n2nc(SCc3ccccc3Cl)nc2N1 (stereo not drawn) | -88% |  |
| O=C(O)[C@@H]1C[C@@H](C(=O)O)N1 |  | 25.1 µM (active) |
| Cc1ccccc1OCC(=O)Nc1ccc(N2CCN(C(=O)C(C)C)CC2)c(Cl)c1 |  | 8.91 µM (active) |
| N#CCCn1c(=O)c(-c2ccc(Cl)cc2)nc2cnc(Oc3cccc(Cl)c3)nc21 | -6.9% |  |
| Cc1ccccc1S(=O)(=O)O[C@@H]1NS(=O)(=O)c2ccccc21 | 24% [at 11.4 µM] |  |
| O=C(NCCC[N+]1=CC=N[C@H]1c1ccccc1)N1CCCc2nc(-c3ccc(Br)cc3)ccc21 | -32% [at 11.4 µM] |  |
| CC1(C)N=C(N)N=C(N)N1CCCCc1ccccc1 | 24% [at 11.4 µM] |  |
| CCNC(=O)c1c(NC(C)=O)sc2c1CCCC2 | -12.1% |  |
| CCN(CC)C(=O)N1CCN(C)CC1 | -6.34% [at 25.6 µM] |  |
| COc1cccc(/C(O)=C2/C(=O)C(=O)N(CCCN3CCOCC3)C2c2ccncc2)c1 (stereo not drawn) | -13.8% |  |
| COC(=O)C/C=C\[C@@H](C)[C@@H](/C=N\O[C@@H]1O[C@H](COC(C)=O)[C@H](OC(C)=O)[C@H](OC(C)=O)[C@H]1OC(C)=O)OC | -12.5% [at 11.4 µM] |  |
| c1cncc(-c2cc(NCc3cccs3)ncn2)c1 |  | inactive |
| COCC(=O)N1CCC2(CCCN(C(=O)Nc3cccc(F)c3)C2)CC1 | -3.56% |  |
| COc1ccc(OCc2nnc(SCC(=O)O)n2N)cc1 | 17.5% |  |
| COc1ccc(C(=O)N2CCC3(CCN(Cc4cc(C(F)(F)F)cc(C(F)(F)F)c4)CC3)CC2)cc1 | -12.6% |  |
| Cc1ccc(C(=O)NC(=S)Nc2cc(-c3nc4ccccc4s3)ccc2C)cc1 | -17% |  |

| SMILES | activity, negative = inhibition | AC50 |
| --- | --- | --- |
| O=[N+]([O-])/C=C/c1cn(Cc2ccccc2)c2ccccc12 |  | 1.41 µM (active) |
| COc1ccc(C(=S)Nc2ccccc2)cc1 |  | 3.98 µM (active) |
| Cc1cccc(Cn2cnc3c(NS(C)(=O)=O)c(C)c(C)cc32)c1 |  | 3.98 µM (active) |
| Cc1nonc1NC(=O)N1CCCC1 | 32.4% |  |
| O=C(N/N=C/c1cccc(Oc2ccccc2)c1)c1cccc(Br)c1 |  | 2.24 µM (active) |
| Cc1ccc(-c2nn3c(C)nnc3c3ccccc23)cc1S(=O)(=O)NCc1ccccc1 |  | 5.01 µM (active) |
| O=c1c2ccccc2nc2n1C(CSCc1cccc(C(F)(F)F)c1)CS2 (stereo not drawn) |  | 0.251 µM (active) |
| CCCC(=O)Nc1ccc(C(=O)/C=C/c2ccc(SC)cc2)cc1 |  | 2.51 µM (active) |
| Cc1ccc(CCN2CC(C(=O)NCCN3CCOCC3)CC2=O)cc1 (stereo not drawn) | 0.693% |  |
| Cc1ccc(C(=O)c2c[nH]c(C(=O)NCCCN3CCOCC3)c2)cc1 | -7.11% |  |
| CN(C)c1ncc2nc(-c3ccc(Cl)cc3)c(=O)n(Cc3ccc(F)cc3)c2n1 | -31.2% |  |
| CCC(CC)C(=O)Nc1ccc(C)c(O)c1 |  | 14.1 µM (active) |
| COc1ccc(C(C(=O)NC2CCCCC2)N(C(=O)c2sc(C)nc2C)c2ccc(OC)cc2)cc1 (stereo not drawn) |  | 14.1 µM (active) |
| CCC(C)NS(=O)(=O)c1ccc(NC(=O)CCC2CCCCC2)cc1 (stereo not drawn) | -25% |  |
| CN(Cc1ccco1)c1ncncc1-c1ccc2c(c1)OCO2 |  | 0.126 µM (active) |
| COc1cccc(-c2csc(N3CCN(CC(=O)NNC(=O)c4ccc(Cl)cc4)CC3)n2)c1 |  | 1.26 µM (active) |
| O=C1c2ccccc2NC(c2ccc(F)cc2)N1Cc1ccco1 (stereo not drawn) |  | 3.55 µM (active) |
| O=c1c(-c2nc3ccccc3s2)cccn1Cc1ccccc1 |  | 2 µM (active) |
| Cc1ccc(N2CCN(CCC(=O)O)CC2)cc1 | 10.7% [at 11.4 µM] |  |
| O=C(O)[C@@H]1[C@H](C(=O)O)[C@H]2C(=O)C=C[C@H]1N2Cc1ccccc1 | 2.25% [at 11.4 µM] |  |
| Nc1nc(SCc2ccccc2Cl)cc(C(=O)O)n1 | 35% [at 11.4 µM] |  |
| Cc1cccc(C(=O)N2CCN(c3ccc([N+](=O)[O-])c(NCc4ccco4)c3)CC2)c1 |  | 7.94 µM (active) |

| SMILES | activity, negative = inhibition | AC50 |
| --- | --- | --- |
| CCOC(=O)C1C(=O)C=C(c2ccc(NS(C)(=O)=O)cc2)CC1c1ccco1 (stereo not drawn) |  | 14.1 µM (active) |
| CCc1nnc(NC(=O)c2c(C)nn(-c3ccccc3)c2Cl)s1 |  | 20 µM (active) |
| CCCCCCCCCCCCCCCCCCNC(=O)OC[C@@H](COP(=O)([O-])OCC[n+]1ccsc1)OC | 4.66% |  |
| CC1(C)[C@@H]2CC[C@]1(C)[C@@H](OC(=O)CSC#N)C2 | -26.6% [at 11.4 µM] |  |
| Cc1ccc2nc(Nc3nc(-c4ccccc4)cc(=O)[nH]3)nc(C)c2c1 |  | 3.16 µM (active) |
| O=C(CSC1=NCCS1)N1CCN(c2ccc(Cl)cc2)CC1 |  | 3.55 µM (active) |
| CCCC[C@@H]1C[C@H]1C(NC(=O)c1ccccc1)c1ccc(Cl)cc1 (stereo partly drawn) |  | 0.631 µM (active) |
| COc1ccc(O[C@H]2C=C[C@@H](c3ccccc3)O[C@H]2COC(=O)CC/C(C)=N\O[C@@H](C)CN2CCCc3nc(C)c(C)cc32)cc1 |  | 3.16 µM (active) |
| Cc1ccccc1NC(=S)NC(=O)c1cc(-c2ccccc2)nc2ccccc12 |  | 2.82 µM (active) |
| C=CCn1c(SC(C)C(=O)NCc2ccc3c(c2)OCO3)nc2scc(-c3ccccc3)c2c1=O (stereo not drawn) |  | 2 µM (active) |
| O=C1C(Cc2ccccc2)C(c2ccccc2)N1c1ccccc1 (stereo not drawn) |  | 1.26 µM (active) |
| CC1=CC(=C2C(=O)c3ccccc3C2=O)C=C(C)N1Cc1ccco1 |  | 4.47 µM (active) |
| COc1ncc2nc(C)c(=O)n(C3CC3)c2n1 | -11.7% |  |
| CCc1cc2c(nc1CC)CCN(CC/C(C)=N/OC[C@@H](O)COCc1ccco1)C2 | -17.2% [at 11.4 µM] |  |
| O=C(O)CN(CCN(CC(=O)O)CC(=O)O)CCN(CC(=O)O)CC(=O)O | -18.6% |  |
| FC(F)(F)c1ccccc1-c1nc(NCCN2CCOCC2)c2ccccc2n1 | -29.9% |  |
| COc1ccc(C(O)c2nccn2Cc2ccccc2)cc1 (stereo not drawn) |  | 5.01 µM (active) |
| O=P(Cc1cc[n+]([O-])cc1)(c1ccccc1)c1ccccc1 |  | 15.8 µM (active) |
| CO[C@]1(NC(=O)[C@H](C(=O)O)c2ccc(O)cc2)C(=O)N2C(C(=O)O)=C(CSc3nnnn3C)CO[C@H]21 | 2.09% [at 25.6 µM] |  |
| NCCS | -17% |  |
| O=C1C(=O)N(c2cccc(Cl)c2)C(c2ccccc2[N+](=O)[O-])/C1=C(\O)c1ccccc1 (stereo not drawn) |  | 20 µM (active) |
| COC(=O)c1cc(C(=O)c2ccc(Cl)cc2Cl)cn1C |  | 5.62 µM (active) |

| SMILES | activity, negative = inhibition | AC50 |
| --- | --- | --- |
| CCCC[C@@H]1C[C@H]1C(NC(=O)c1cccs1)c1ccccc1C(F)(F)F (stereo partly drawn) |  | 0.631 µM (active) |
| CC(C)N=c1cc2n(-c3ccc(Cl)cc3)c3ccccc3nc-2cc1Nc1ccc(Cl)cc1 | -25.3% [at 25.6 µM] |  |
| Cc1ccc(/C=N\NC(=O)c2cc(OCC(F)(F)F)ccc2OCC(F)(F)F)cc1 | -0.0019% |  |
| O=C1NC(=O)C(c2ccccc2[N+](=O)[O-])=C1Nc1ccc(O)c(Cl)c1 | 1.11% |  |
| COC(=O)c1cc(C#N)c(Oc2ccc(OC)cc2)nc1C |  | 17.8 µM (active) |
| CN(Cc1ccccc1)Cn1ccnc1 |  | 2 µM (active) |
| NS(=O)(=O)c1ccc(N=C2C(=O)Nc3ccccc32)cc1 | -2.67% [at 11.4 µM] |  |
| Cc1ccc(C)c(-c2cc(C(=O)Nc3sc(C)c(C)c3C(N)=O)c3ccccc3n2)c1 |  | 2.24 µM (active) |
| O=C(CCN1C(=O)c2ccccc2C1=O)NC(=S)Nc1cccc(Cl)c1 |  | 4.47 µM (active) |
| COc1ccc(OC)c2[nH]c(=O)c(CCNC(=O)c3ccc(S(=O)(=O)N4CCCC4)cc3)cc12 |  | 11.2 µM (active) |
| Cc1cccc(-c2nnc(SCc3ccccc3)o2)c1 |  | 11.2 µM (active) |
| O=C(Nc1cccnc1)c1ccc(COc2cc(Cl)ccc2Cl)o1 |  | 2.51 µM (active) |
| O=C(O)[C@H](Cc1ccc(O)c([N+](=O)[O-])c1)N1C(=O)c2ccccc2C1=O | 26.2% [at 11.4 µM] |  |
| Nn1c(SCC(=O)N2CCOCC2)nnc1-c1ccccc1Cl | 8.68% |  |
| Cc1sc(NC(=O)c2ccco2)c(C(c2cccnc2)N2CCN(C)CC2)c1C (stereo not drawn) |  | 20 µM (active) |
| CCOC(=O)C1(S(=O)(=O)c2ccc(Cl)cc2)CCN(Cc2ccc(Cl)cc2)CC1 |  | 2.24 µM (active) |
| CCn1nc(C(=O)Nc2ccccc2C)c(Cl)c1Cl | -24.3% |  |
| COc1cccc(-c2cc(NCc3ccc(OC)cc3OC)ncn2)c1 |  | 5.01 µM (active) |
| O=C1C=C(c2cccs2)CC(c2cccs2)C1n1cnc([N+](=O)[O-])c1 (stereo not drawn) |  | 10 µM (active) |
| CS(=O)(=O)N1CCC2(CCCN(C(=O)Nc3cccc(C#N)c3)C2)CC1 | -5.89% |  |
| CC1=NN(c2ccccc2)C(=O)/C1=C\c1c(C)[nH]n(-c2ccccc2)c1=O | -3.54% |  |
| Cc1ccc(-[n+]2cc(=O)o[nH]2)cc1 | -19.9% [at 11.4 µM] |  |
